Laboratory results reported in PubChem BioAssay (NCATS).
Inconclusive results are not listed. Unless noted, calls come from the whole dose curve; as a rule, active = well fitted curve in either direction with a large enough effect (not every such curve was filed as active); inconclusive = small, poorly fitted or top-dose-only effect, or another doubt; inactive = flat fitted curve, though single readings scatter.

How the values were obtained:
[1] = AP1 Signaling Pathway (AID 357); details: ME-180 AP-1-bla reporter, EGF-induced, beta-lactamase ratio, 5 h; at 17.2 µM (top of the series) unless noted; note: % is set by controls: 0 for no effect and ±100 for the full control effect
Procedure, shortened: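 ME-180 cells with beta-lactamase reporter under AP-1 response element, stimulated with EC50 EGF; compounds tested in titration series, 5 h at 37 °C. CCF4 substrate added 2.5 h at room temperature; 460/530 nm emission ratio gave %activity and AC50.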

[2] = NFAT Signaling Pathway (AID 444); details: Jurkat NFAT-bla M1, carbachol, beta-lactamase ratio, 5 h; at 17.2 µM (top of the series) unless noted;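 note: carbachol stimulus at about its EC50 of 1 µM final; % is set by controls: 0 for no effect and ±100 for the full control effect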
Procedure, shortened: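 Jurkat cells with NFAT-driven β-lactamase reporter and co-expressed M1 receptor, stimulated with carbachol (final 1 uM, ~EC50), compound titration, 5 h at 37 °C. CCF4 loaded 1 h at RT; 460/530 nm ratio gave %activity and AC50.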

[3] = Stat Signaling Pathway (AID 446); details: ME-180 SIE beta-lactamase reporter, IL-6 stimulated, 5 h; at 17.2 µM (top of the series) unless noted;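 note: ME-180 cervical cancer cells given 40 pM IL-6 alongside compound; SIE-controlled beta-lactamase reporter measured as 460/530 nm FRET emission ratio; % is set by controls: 0 for no effect and ±100 for the full control effect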
Procedure, shortened: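 Reporter line: ME-180 cervical carcinoma, SIE-beta-lactamase. Treatment: compound with 40 pM IL-6, 5 hrs, 37 C, in low-serum OPTI-MEM with 10 mM HEPES pH 7.3. Detection: 460/530 nm fluorescence.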

[4] = target: Glucocorticoid receptor (Homo sapiens) (UniProt P04150); test: GR-GFP Redistribution (AID 450;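 active = compounds whose dose series gives a full or clear partial fitted curve of increased nuclear translocation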; note: potency is the fitted concentration of half-maximal effect); details: U2OS GR-GFP nuclear translocation, laser cytometry, 2 h; series mostly up to 20.6 µM
Chain of Glucocorticoid receptor (Homo sapiens) (P04150 whole entry, looked up): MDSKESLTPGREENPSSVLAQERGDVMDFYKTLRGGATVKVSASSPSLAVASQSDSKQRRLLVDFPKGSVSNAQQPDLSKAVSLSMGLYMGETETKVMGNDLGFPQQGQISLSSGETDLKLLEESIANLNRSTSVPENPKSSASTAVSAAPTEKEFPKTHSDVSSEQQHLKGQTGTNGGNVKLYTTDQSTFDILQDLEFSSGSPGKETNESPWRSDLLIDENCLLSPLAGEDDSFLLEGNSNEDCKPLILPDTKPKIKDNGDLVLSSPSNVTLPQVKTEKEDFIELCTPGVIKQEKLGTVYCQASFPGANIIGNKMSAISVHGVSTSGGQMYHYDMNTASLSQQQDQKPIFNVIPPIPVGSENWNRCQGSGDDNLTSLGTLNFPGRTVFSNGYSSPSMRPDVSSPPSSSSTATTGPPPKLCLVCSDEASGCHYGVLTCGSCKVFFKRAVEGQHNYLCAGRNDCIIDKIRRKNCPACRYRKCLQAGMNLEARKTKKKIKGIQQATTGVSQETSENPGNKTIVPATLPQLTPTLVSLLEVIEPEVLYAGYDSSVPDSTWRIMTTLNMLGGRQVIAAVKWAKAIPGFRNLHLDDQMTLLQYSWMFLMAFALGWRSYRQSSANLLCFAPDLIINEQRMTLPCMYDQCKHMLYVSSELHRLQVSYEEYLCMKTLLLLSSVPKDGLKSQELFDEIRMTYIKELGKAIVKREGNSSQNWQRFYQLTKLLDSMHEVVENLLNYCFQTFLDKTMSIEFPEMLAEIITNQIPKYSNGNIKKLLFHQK

CCOC(=O)CSc1nc2ccccc2c(=O)n1C
inactive: activity change, negative = inhibition [1] -12.5% | activity change, negative = inhibition [2] -11.5% | activity, negative = inhibition [3] 1.58% | Potency [4] > 20.6 µM

CN(CCOC(=O)c1ccc2c(c1)OCCO2)Cc1ccccc1
inactive: activity change, negative = inhibition [1] 17.7% | activity change, negative = inhibition [2] -3.33% | activity, negative = inhibition [3] -4.47% | Potency [4] > 20.6 µM

O/N=C(\c1ccc2c(c1)OCCO2)C1CCCCC1
inactive: activity change, negative = inhibition [1] -6.69% | activity change, negative = inhibition [2] -7.17% | activity, negative = inhibition [3] -14% | Potency [4] > 20.6 µM

CCOc1cccc(NC(=O)C2CC(=O)NC(=Nc3ccccc3)S2)c1 (centres undefined)
inactive: activity change, negative = inhibition [1] -5.62% | activity change, negative = inhibition [2] 6.96% | activity, negative = inhibition [3] -16.5% | Potency [4] > 20.6 µM

CN1CCN(C(=O)CSc2nc(-c3ccncc3)ccc2C#N)CC1
inactive: activity change, negative = inhibition [1] 2.77% | activity change, negative = inhibition [2] -14.8% | activity, negative = inhibition [3] 1.66% | Potency [4] > 20.6 µM

COc1ccc(N2CC(=O)N(c3ccc(OC)c(OC)c3)CC2=O)cc1OC
inactive: activity change, negative = inhibition [1] 22.8% | activity change, negative = inhibition [2] 5.84% | activity, negative = inhibition [3] 1.83% | Potency [4] > 20.6 µM

Cn1cccc1/C=N/n1cnnc1
inactive: activity change, negative = inhibition [1] -2.1% | activity change, negative = inhibition [2] -1.22% | activity, negative = inhibition [3] 4.51% | Potency [4] > 20.6 µM

Cn1c(=O)oc2cc(C(=O)c3ccccc3)ccc21
inactive: activity change, negative = inhibition [1] -10.8% | activity change, negative = inhibition [2] -9.48% | activity, negative = inhibition [3] 0.21% | Potency [4] > 20.6 µM

CN1CCC2(CC1)C1CN(C)CC=C1C(C#N)=C(N)C2(C#N)C#N (centres undefined)
inactive: activity change, negative = inhibition [1] 6.27% | activity change, negative = inhibition [2] 13.7% | activity, negative = inhibition [3] 12.8% | Potency [4] > 20.6 µM

CC1=C(c2ccc(Cl)cc2)[N+](=O)C(C)(C)N1[O-]
inactive: activity change, negative = inhibition [1] 8.72% | activity change, negative = inhibition [2] 13.4% | activity, negative = inhibition [3] -0.945% | Potency [4] > 20.6 µM

Cc1cc(C)c(NC(=O)OCCN2CCOCC2)c(C)c1
inactive: activity change, negative = inhibition [1] 4.21% | activity change, negative = inhibition [2] -5.81% | activity, negative = inhibition [3] 5.25% | Potency [4] > 20.6 µM

Cc1c(N2C(=O)SC(CC(=O)O)C2=O)c(=O)n(-c2ccccc2)n1C (centres undefined)
inactive: activity change, negative = inhibition [1] -20.4% | activity change, negative = inhibition [2] 10.6% | activity, negative = inhibition [3] 6.13% | Potency [4] > 20.6 µM

Clc1cccc(-c2nn3c(COc4ccccc4)nnc3s2)c1
inactive: activity change, negative = inhibition [1] 6.46% | activity change, negative = inhibition [2] -0.831% | activity, negative = inhibition [3] 17.5% | Potency [4] > 20.6 µM

O=c1[nH]c(CN(CCO)CCO)nc2c1C1(CCCCC1)Cc1ccccc1-2
inactive: activity change, negative = inhibition [1] 8.29% | activity change, negative = inhibition [2] 6.88% | activity, negative = inhibition [3] -8.23% | Potency [4] > 20.6 µM

CCOC(=O)CCc1c(C)c(C#N)c2nc3ccccc3n2c1-n1ccnc1C
inactive: activity change, negative = inhibition [1] -3.36% | activity change, negative = inhibition [2] -1.61% | activity, negative = inhibition [3] -4.34% | Potency [4] > 20.6 µM

Cn1ncc2c(Nc3ccccc3Br)ncnc21
inactive: activity change, negative = inhibition [1] 5.55% | activity change, negative = inhibition [2] 17% | activity, negative = inhibition [3] -3.41% | Potency [4] > 20.6 µM

COC(=O)C(NC(=O)c1ccccc1)(Nc1nc(C)cs1)C(F)(F)F (centres undefined)
inactive: activity change, negative = inhibition [1] 20% | activity change, negative = inhibition [2] 6.46% | activity, negative = inhibition [3] -6.57% | Potency [4] > 20.6 µM

CC(C)Cc1nc(NCCN2CCOCC2)c(C#N)c2c1COC(C)(C)C2
inactive: activity change, negative = inhibition [1] -8.99% | activity change, negative = inhibition [2] -9.59% | activity, negative = inhibition [3] 19.2% | Potency [4] > 20.6 µM

Cc1cc(C)n(CC2CC(=O)N(c3ccc(C)c(Cl)c3)C2=O)n1 (centres undefined)
inactive: activity change, negative = inhibition [1] -6.66% | activity change, negative = inhibition [2] 13.9% | activity, negative = inhibition [3] -4.28% | Potency [4] > 20.6 µM

C/C(NC(=O)c1cccs1)=C1\C(=O)C[C@@H]2[C@H]1C2(C)C
inactive: activity change, negative = inhibition [1] -9.31% | activity change, negative = inhibition [2] -25.4% | activity, negative = inhibition [3] -12.2% | Potency [4] > 20.6 µM

CCC(NC(=O)Nc1ccc(O)cc1)(C(F)(F)F)C(F)(F)F
inactive: activity change, negative = inhibition [1] -8.11% | activity change, negative = inhibition [2] 8.99% | activity, negative = inhibition [3] -7.48% | Potency [4] > 20.6 µM

c1ccc2c(c1)[nH]c1c(N3CCSCC3)ncnc12
inactive: activity change, negative = inhibition [1] -11.4% | activity change, negative = inhibition [2] -20.2% | activity, negative = inhibition [3] -18.7% | Potency [4] > 20.6 µM

O=P(Cc1nnco1)(c1ccccc1)c1ccccc1
inactive: activity change, negative = inhibition [1] -8.6% | activity change, negative = inhibition [2] -9.88% | activity, negative = inhibition [3] -0.63% | Potency [4] > 20.6 µM

CN1C(=O)N(c2ccccc2)C(Nc2nncs2)C1(C)C (centres undefined)
inactive: activity change, negative = inhibition [1] 2.23% | activity change, negative = inhibition [2] -8.24% | activity, negative = inhibition [3] -1.47% | Potency [4] > 20.6 µM

CCOC(=O)c1c(C)n(C)c2ccc(OC)c(NC(=O)CN3CCC4(CC3)OCCO4)c12
inactive: activity change, negative = inhibition [1] -3.92% | activity change, negative = inhibition [2] 1.31% | activity, negative = inhibition [3] 3.03% | Potency [4] > 20.6 µM

CCCn1nnc(NC(=O)c2cc(Br)cc(Br)c2OC)n1
inactive: activity change, negative = inhibition [1] -4.03% | activity change, negative = inhibition [2] -11.1% | activity, negative = inhibition [3] -4.41% | Potency [4] > 20.6 µM

COc1ccc(C2C=C(c3ccc(Cl)cc3)Nc3nc(NC(C)=O)nn32)cc1 (centres undefined)
inactive: activity change, negative = inhibition [1] -15.6% | activity change, negative = inhibition [2] -13.4% | activity, negative = inhibition [3] -9.52% | Potency [4] > 20.6 µM

CCCc1nnc(SCc2ccc(OCC)cc2)n1N
inactive: activity change, negative = inhibition [1] 4.67% | activity change, negative = inhibition [2] 7.42% | activity, negative = inhibition [3] 10.4% | Potency [4] > 20.6 µM

O=C(N(c1ccccc1)c1ccccc1)n1ccnc1
inactive: activity change, negative = inhibition [1] 7.1% | activity change, negative = inhibition [2] 10.9% | activity, negative = inhibition [3] 0.426% | Potency [4] > 20.6 µM

N#Cc1c(N2CCOCC2)nc(-c2ccco2)c2c1CCCC2
inactive: activity change, negative = inhibition [1] 2.51% | activity change, negative = inhibition [2] 4.52% | activity, negative = inhibition [3] 4.59% | Potency [4] > 20.6 µM

CCOc1ccc2nc(NC(NC(C)=O)(C(=O)OC)C(F)(F)F)sc2c1 (centres undefined)
inactive: activity change, negative = inhibition [1] 5.71% | activity change, negative = inhibition [2] 0.18% | activity, negative = inhibition [3] -4.87% | Potency [4] > 20.6 µM

S=c1[nH]nc(-c2ccco2)n1Cc1ccccc1
inactive: activity change, negative = inhibition [1] 6.39% | activity change, negative = inhibition [2] 3.89% | activity, negative = inhibition [3] 21.7% | Potency [4] > 20.6 µM

CCN(CC)CCCN1C(=O)C(=O)/C(=C(/O)c2ccccc2)C1c1ccccn1 (centres undefined)
inactive: activity change, negative = inhibition [1] -0.714% | activity change, negative = inhibition [2] 5.2% | activity, negative = inhibition [3] 3.59% | Potency [4] > 20.6 µM

COc1ccc(OC)c(C2/C(=C(\O)c3ccc4c(c3)OCCO4)C(=O)C(=O)N2CCCN(C)C)c1 (centres undefined)
inactive: activity change, negative = inhibition [1] 4.27% | activity change, negative = inhibition [2] 12.2% | activity, negative = inhibition [3] -7.15% | Potency [4] > 20.6 µM

COc1ccc2c(c1OC)C(=O)N1c3ccccc3SC21 (centres undefined)
inactive: activity change, negative = inhibition [1] 2.44% | activity change, negative = inhibition [2] 6% | activity, negative = inhibition [3] -2.16% | Potency [4] > 20.6 µM

COc1ccc(C(O)C(CN2CCOCC2)c2ccccc2)cc1 (centres undefined)
inactive: activity change, negative = inhibition [1] -1.55% | activity change, negative = inhibition [2] 7.08% | activity, negative = inhibition [3] 8.61% | Potency [4] > 20.6 µM

COc1cccc(C=NCCNC(=O)c2nonc2N)c1O
inactive: activity change, negative = inhibition [1] 0.441% | activity change, negative = inhibition [2] -9.52% | activity, negative = inhibition [3] 7.79% | Potency [4] > 20.6 µM

COc1cc(C2NC(=O)NC(C)=C2C(=O)Nc2cccc(C)c2C)cc(OC)c1OC (centres undefined)
inactive: activity change, negative = inhibition [1] 2.82% | activity change, negative = inhibition [2] 10.2% | activity, negative = inhibition [3] -2.31% | Potency [4] > 20.6 µM

O=C(O)CCSc1ccc2ccccc2n1
inactive: activity change, negative = inhibition [1] 14.9% | activity change, negative = inhibition [2] 11.5% | activity, negative = inhibition [3] 0.928% | Potency [4] > 20.6 µM

CCOC(=O)C(C)c1nc2ccccc2[nH]c1=O (centres undefined)
inactive: activity change, negative = inhibition [1] 3.01% | activity change, negative = inhibition [2] -0.784% | activity, negative = inhibition [3] 4.12% | Potency [4] > 20.6 µM

CC1(C)Cc2c(c(N3CCOCC3)nc3snc(N)c23)CO1
inactive: activity change, negative = inhibition [1] -12.8% | activity change, negative = inhibition [2] -24.1% | activity, negative = inhibition [3] -10.9% | Potency [4] > 20.6 µM

Cc1nn(CC(=O)NCCN2CCOCC2)c(=O)c2ccccc12
inactive: activity change, negative = inhibition [1] 5.98% | activity change, negative = inhibition [2] 20% | activity, negative = inhibition [3] 8.76% | Potency [4] > 20.6 µM

CCn1nc(NC(=O)c2ccco2)c2cc3ccccc3nc21
inactive: activity change, negative = inhibition [1] -5.14% | activity change, negative = inhibition [2] 5.58% | activity, negative = inhibition [3] -7.47% | Potency [4] > 20.6 µM

CN(C)S(=O)(=O)Nc1ccc(NS(=O)(=O)N(C)C)c(S(=O)(=O)c2ccccc2)c1
inactive: activity change, negative = inhibition [1] -9.87% | activity change, negative = inhibition [2] -5.57% | activity, negative = inhibition [3] 21.4% | Potency [4] > 20.6 µM

CCOC(=O)C(C#N)C(Cc1ccccc1)c1ccco1 (centres undefined)
inactive: activity change, negative = inhibition [1] -10.1% | activity change, negative = inhibition [2] -8.09% | activity, negative = inhibition [3] -9.08% | Potency [4] > 20.6 µM

C=CCOC(=O)C1=C(C)NC(SCC(=O)N(CC)CC)=C(C#N)C1c1ccco1 (centres undefined)
inactive: activity change, negative = inhibition [1] -27.3% | activity change, negative = inhibition [2] 6.04% | activity, negative = inhibition [3] -6.01% | Potency [4] > 20.6 µM
